Screening data deposited in PubChem by several laboratories.
Sampled rows, rich in hits. Any-hit rate of the full collection: about 5.4%.
APOBEC3G inh – APOBEC3G (human) deaminase inhibition; Q9HC16; recombinant A3G, ssDNA deamination FAM/TAMRA fluorescence; inhibition, % at 20 µM; hit rate 0.28% among 330,000; AID 493012;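 active means inhibition of at least 40% at 20 µM, with no more than 30% in the related APOBEC3A deaminase screen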
aDG glyco up – alpha-DG glycosylation activation; Pro5-aDG cells, alpha-DG glycosylation AlphaScreen (IIH6); 0% Pro5, 100% B10-LARGE cell signal; activation, % at 10 µM; hit rate 0.22% among 360,000; AID 624168;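 active means activation of at least 8% versus controls, or a plate z-score of at least 8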;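 further: Pro5 are CHO cells carrying HIG-tagged alpha-DG that lacks glycosylation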
A3A deaminase – inhibitors of human APOBEC3A DNA deaminase. P31941. recombinant A3A, FAM/TAMRA ssDNA deamination fluorescence. hit rate 0.41% among 330,000. inhibition, % at 20 µM;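 active means at least 40% inhibition at 20 µM here, with at most 30% in a related deaminase screen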
Target sequence (P31941 whole entry, looked up): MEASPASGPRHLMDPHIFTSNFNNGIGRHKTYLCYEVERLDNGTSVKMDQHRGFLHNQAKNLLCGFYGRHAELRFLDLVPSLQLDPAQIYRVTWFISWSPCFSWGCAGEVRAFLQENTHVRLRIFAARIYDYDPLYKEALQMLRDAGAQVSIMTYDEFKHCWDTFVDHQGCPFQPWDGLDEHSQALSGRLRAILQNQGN
ALR inh – blocks human ALR sulfhydryl oxidase activity | P55789 | purified ALR, DTT oxidation, H2O2 HRP-luminol luminescence | inhibition, % (no concentration beside the values) | hit rate 3.8% among 290,000;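 active means mean replicate inhibition above about 79%, with every replicate also reaching it, limit read from the data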
Target sequence (P55789 whole entry, looked up): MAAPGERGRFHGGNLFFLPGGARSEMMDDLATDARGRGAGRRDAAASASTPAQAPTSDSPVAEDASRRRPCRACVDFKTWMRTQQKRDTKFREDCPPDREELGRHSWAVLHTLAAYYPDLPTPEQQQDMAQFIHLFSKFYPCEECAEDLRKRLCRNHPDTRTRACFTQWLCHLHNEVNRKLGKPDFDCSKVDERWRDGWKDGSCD
PHOSPHO1 inh – inhibitors of human PHOSPHO1 phosphatase. Q8TCT1. recombinant PHOSPHO1, absorbance phosphatase assay. inhibition, % at 13.3 µM. hit rate 1.1% among 290,000; in the data active means inhibition above about 60%
rCAG RNA binder – binds r(CAG) RNA repeats | r(CAG) RNA repeat, TO-PRO-1 dye displacement fluorescence | inhibition, % at 3 µM | hit rate 1.3% among 370,000 | AID 651821;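 active means inhibition above the plate cutoff, the mean of all test compounds on that plate plus 3 SD, cut at about 35% in these data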;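 further: higher means more dye released from RNA so lower well fluorescence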
rCAG binder conf – r(CAG) RNA repeat binding, confirmation; shares compounds with rCAG RNA binder; TO-PRO-1 dye displacement fluorescence; inhibition, % at 3 µM; hit rate 70% among 4,300; AID 652065;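 active means inhibition above a per-plate cutoff, the mean inhibition of sample wells plus 3 SD, cut at about 35% in these data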;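 further: loss of TO-PRO-1 fluorescence as compound displaces dye from 1x1 AA loop RNA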
DNA CAG counter – disrupts DNA CAG TO-PRO-1 complex, flagging rCAG hits. shares compounds with rCAG RNA binder. d(CAG) DNA oligo TO-PRO-1 dye displacement, fluorescence. inhibition, % at 3 µM. hit rate 94% among 4,300. AID 652068;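 active means inhibition above its plate's cutoff, the mean test-well inhibition plus 3 SD, cut at about 4.8% in these data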;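 further: hits displace the dye from DNA and so lower well fluorescence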
dCAG dye DR – counter-screen for rCAG binders: inhibitors of DNA CAG TO-PRO-1 complex. IC50, µM. AID 686960. DNA CAG/GTC duplex TO-PRO-1 dye displacement fluorescence. shares compounds with rCAG RNA binder. hit rate 20% among 250; in the data active means IC50 below about 10 µM
Of the large screens only hits and unclear results are named; the others gave an inactive call (follow-up assays come after a bar, where shown).

CC(C)(C)c1ccc(-c2nnc(SCc3cccc4ccccc34)n2Cc2ccco2)cc1	none (no result: APOBEC3G inh, aDG glyco up, A3A deaminase, ALR inh, PHOSPHO1 inh)
C=CCn1c(SCC(=O)Nc2ccc(CCCC)cc2)nnc1-c1ccc(Cl)cc1	none (no result: APOBEC3G inh, aDG glyco up, A3A deaminase, ALR inh, PHOSPHO1 inh)
O=C(NCc1cccc(Cl)c1)c1ccc(S(=O)(=O)Nc2cccc(C(F)(F)F)c2)cc1	rCAG RNA binder 42.3 | rCAG binder conf 44.9 | DNA CAG counter 9.1
Cc1ccc(NC(=O)c2cc(-c3ccc(C)o3)nc3ccccc23)cc1	none
CCn1c(CNC(=O)c2ccccc2F)nnc1SCC(=O)NC1CCCCC1	none
CCOC(=O)[C@]12CCCC=C1N(CCc1ccc(OC)c(OC)c1)C(=O)[C@H](CC(=O)N1CCN(C(=O)C3CC3)CC1)C2	none (no result: APOBEC3G inh, A3A deaminase, ALR inh, PHOSPHO1 inh)
O=C(CSc1nc2c(c(=O)[nH]1)CCCC2)N1CCOCC1	none (no result: APOBEC3G inh, aDG glyco up, A3A deaminase, ALR inh, PHOSPHO1 inh)
O=C(NCC(c1cccs1)N1CCOCC1)c1ccccc1NS(=O)(=O)c1ccc(Br)cc1 (configuration not stated)	rCAG RNA binder 49.0 (no result: ALR inh) | rCAG binder conf 46.5 | DNA CAG counter 14.7
C=CCNC(=O)N1CCC(c2nc3ccc(Cl)cc3[nH]2)CC1	none (no result: APOBEC3G inh, aDG glyco up, A3A deaminase, ALR inh, PHOSPHO1 inh)
Cc1ccc(S(=O)(=O)/N=C2\C=C(Nc3cccc(C(=O)O)c3)C(=O)c3ccccc32)cc1	rCAG RNA binder 47 (no result: ALR inh) | rCAG binder conf inactive | DNA CAG counter 4.7
COC(=O)C1=C(CSc2nc3c(cc2C#N)CN(C)CC3)OC(N)=C(C#N)C1c1ccc(F)cc1 (configuration not stated)	rCAG RNA binder 50 | rCAG binder conf inactive | DNA CAG counter 16
O=C(O)CC1(CC(=O)Nc2cc(C(F)(F)F)cc(C(F)(F)F)c2)CCCCC1	rCAG RNA binder 42 (no result: ALR inh) | rCAG binder conf inactive | DNA CAG counter 4.8
CNC(=O)/C(C#N)=C/c1ccc(-c2ccc(Cl)cc2)o1	none
CCC(NC(=O)CCCN1C(=O)COc2ccc(C)cc21)c1ccccc1 (configuration not stated)	none (no result: APOBEC3G inh, aDG glyco up, A3A deaminase, ALR inh, PHOSPHO1 inh)
CCOC(=O)COc1ccc(Br)cc1/C=C\c1[nH]c(=O)[nH]c(=O)c1[N+](=O)[O-]	rCAG RNA binder 83.7 (no result: ALR inh) | rCAG binder conf 43.5 | DNA CAG counter 10.5
COc1ccccc1NC(=O)NNC(=O)c1cc2ccccc2cc1O	rCAG RNA binder 41.7 | rCAG binder conf inactive | DNA CAG counter 11.2
O=C(c1cccs1)N(CC1CCCO1)c1nc(-c2ccccc2)cs1 (configuration not stated)	none
CCCCCN(CCCCC)C(=O)C(CCC(=O)O)NC(=O)c1ccc(Cl)c(Cl)c1 (configuration not stated)	rCAG RNA binder 54 (no result: PHOSPHO1 inh) | rCAG binder conf 52 | DNA CAG counter 12
O=C(C=C(O)c1ccc(Cl)cc1)C(=O)NNC(=O)C(O)(c1ccccc1)c1ccccc1	rCAG RNA binder 71.2 (no result: APOBEC3G inh, A3A deaminase, ALR inh, PHOSPHO1 inh) | rCAG binder conf 35.5 | DNA CAG counter 12.1
C#CCNC(=O)C[C@H]1C[C@@]2(C(=O)OCC)CCCC3=C2N(CCC3)C1=O	none (no result: APOBEC3G inh, aDG glyco up, A3A deaminase, ALR inh, PHOSPHO1 inh)
O=C(Cn1cc(COc2ccc3ccccc3c2)nn1)NS(=O)(=O)c1cccc(OC(F)F)c1	rCAG RNA binder 54.5 (no result: APOBEC3G inh, A3A deaminase, ALR inh, PHOSPHO1 inh) | rCAG binder conf 71.0 | DNA CAG counter 23.5 | dCAG dye DR 9.27
COc1ccccc1/C=C1/SC(=O)N(CCC(=O)Nc2ccc(S(=O)(=O)Nc3nccs3)cc2)C1=O	rCAG RNA binder 78.9 | rCAG binder conf 80.1 | DNA CAG counter 45.9
COc1cccc(C(c2c(C)[nH]n(-c3ccccc3)c2=O)c2c(C)[nH]n(-c3ccccc3)c2=O)c1O	rCAG RNA binder 38 (no result: PHOSPHO1 inh) | rCAG binder conf inactive | DNA CAG counter 12
COc1ccc(-n2c(COc3ccc(Cl)cc3)nnc2SCC(=O)c2ccc(-c3ccccc3)cc2)cc1	none (no result: APOBEC3G inh, aDG glyco up, A3A deaminase, ALR inh, PHOSPHO1 inh)
COC(=O)c1cc2c(c3c4cc(F)ccc4n(S(=O)(=O)c4ccc(OC)cc4)c13)C(=O)N(C)C2	none (no result: APOBEC3G inh, aDG glyco up, A3A deaminase, ALR inh, PHOSPHO1 inh)
C=CCNc1nc2ccccc2nc1NS(=O)(=O)c1ccc(Br)cc1	rCAG RNA binder 49 | rCAG binder conf 42 | DNA CAG counter 9.8
